Assay outcomes deposited in PubChem by National Center for Advancing Translational Sciences (NCATS).
Only some compounds are listed: those with a hit (about 6% of all), similar ones and a draw of the others.
Chronic BCR inh = chronic active BCR signaling inhibition | Potency, µM (titrated, usually from 46.1 µM), for the others: top-dose activity change, negative = inhibition, hits mostly inhibitors | ABC-DLBCL IkBa-CBG/CBR reporter, luminescence ratio, 4 h | 0.05% of 340,000 active; active means well fitted inhibition curve with a large enough effect in the signal ratio, with a control signal flat, not every such curve was filed as active; inconclusive means small, poorly fitted or top-dose-only effect, or effect the other way, or a change in a side signal; the % refers to the signal ratio;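 further: potency means the concentration at half of the fitted maximal effect; plate controls were basal doxycycline-induced cells for no effect and cells given 10 µM MG132 for full effect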
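TMD8 ABC-DLBCL cells carrying doxycycline-inducible green luciferase fused to IkappaBalpha plus unfused red luciferase were exposed to compounds (up to 46 uM) for 4 hrs at 37C. Activity came from the overlap-corrected green/red luminescence ratio.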
D3 ag = D3 dopamine receptor (human) agonism; P35462; D3R DiscoveRx beta-arrestin cells, luminescence, 90 min; max activation, %; 0.58% of 410,000 active; AID 652048; in the data active means max activation above about 30%; further: 0% is about no effect
Target sequence (P35462 whole entry, looked up): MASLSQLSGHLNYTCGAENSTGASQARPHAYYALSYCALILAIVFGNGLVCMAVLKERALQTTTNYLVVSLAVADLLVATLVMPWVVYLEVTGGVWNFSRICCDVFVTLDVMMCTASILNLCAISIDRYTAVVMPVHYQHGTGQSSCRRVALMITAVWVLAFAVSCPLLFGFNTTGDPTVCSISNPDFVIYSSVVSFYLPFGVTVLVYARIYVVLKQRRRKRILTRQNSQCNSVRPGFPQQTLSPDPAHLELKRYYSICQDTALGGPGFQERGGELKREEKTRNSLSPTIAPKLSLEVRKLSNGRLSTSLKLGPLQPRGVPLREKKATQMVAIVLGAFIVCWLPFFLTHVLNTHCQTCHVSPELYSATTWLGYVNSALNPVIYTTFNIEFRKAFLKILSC
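Agonist mode: compounds and dopamine controls were applied to plated cells for 90 min at 37 degrees C after an overnight attachment at 1500 cells/well. Luminescent read-out followed 30 - 60 minutes at room temperature with DiscoveRx detection reagent.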
D1 antag = blocks dopamine activation of the human D1 receptor; 3.2% of 360,000 active; P21728; HEK293 TREx D1 cells, calcium flux, dopamine EC80; stronger effect = lower value; activity change, negative = inhibition, % at 10 µM; in the data active means activity change below about -30%; further: on the % scale 0 is the no-effect control and ±100 the full control effect
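HEK293 T-REx cells expressing inducible, force-coupled D1 receptor; no-wash Ca dye, 30–90 min RT. Cmpd → 180 s read at 1 Hz → EC80 DA → 180 s read.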
D3 antag = D3 dopamine receptor (human) antagonism; 2.5% of 360,000 active; D3R cells, DiscoveRx beta-arrestin luminescence, antagonist mode; stronger effect = lower value; max response, negative = inhibition, %; P35462; in the data active means max response below about -50%; inconclusive means no clear call, values can overlap the other calls; further: on the % scale 0 is the no-effect control and ±100 the full control effect
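Cells expressing the human receptor were seeded at 1500 cells/well, incubated overnight at 37 degrees C in 5% CO2, then exposed to library compounds with dopamine controls for 90 minutes at 37 degrees C before luminescent detection.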
D1 potentiator = human D1 dopamine receptor positive modulation | 0.036% of 360,000 active | HEK293 TREx D1 cells, calcium flux, dopamine EC20 potentiation | potentiation, % at 10 µM; in the data active means potentiation above about 30%; further: 0% is about no effect
D1 ag = human D1 receptor agonism | 1% of 360,000 active | HEK293 T-REx D1 cells, calcium flux, agonist mode | activation, % at 2 µM; in the data active means activation above about 30%; further: 0% is about no effect
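Agonism was scored from calcium flux recorded over 180 s (1 read/s) after pintool compound addition, following a 10-cycle baseline. Cells were inducible force-coupled HEK293 TREx D1, plated overnight at 30 C and loaded with no-wash calcium dye.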
Starred values were filed as active, the others as inactive; ? = inconclusive; . = no result shown; ! = repeats disagree.

SMILES | Chronic BCR inh | D3 ag | D1 antag | D3 antag | D1 potentiator | D1 ag
COc1cc(OC)cc(-c2c(-c3cccs3)c3cc(-c4ccc5[nH]ccc5c4)ccc3n2C)c1 | -7.3% | 38.6* | . | 16.7 | -0.3 | -1.9
CN(C(=O)CSc1nnc(C(F)(F)F)n1C)c1c(N)n(Cc2ccccc2)c(=O)[nH]c1=O | . | -1.6 | . | -8.8 | . | .
COC(=O)[C@@]12C[C@@H](CC(=O)NCC34CC5CC(CC(C5)C3)C4)C(=O)N(CCc3ccc(OC)c(OC)c3)C1=CCC(C)(C)C2 | . | -15.9 | . | ? | . | .
CC(=O)c1ccc(OC2(C)CCN(Cc3ccc4c(c3)OCCO4)C2)cc1 (centres undefined) | . | -10.2 | . | -68.8* | . | .
CCOc1ccc(OCC)c(-c2c(=O)n(OCc3ccc(C(C)(C)C)cc3)c3ccccc3[n+]2[O-])c1 | 0.9% | 51.8* | -10.8 | 11.2 | 2.0 | 0.8
CC(C)CCN(C(=O)Nc1ccc(Cl)cc1)C1CCN(C(C)C)CC1 | 8.7% | -17.1 | -0.2 | -59.2* | 1.4 | 15.9
COc1ccc(C(CNC(=O)COc2cc(C)c(Cl)c(C)c2)N2CCCCC2)cc1 (centres undefined) | -4.8% | -23.6 | 26.9 | -91.7* | 1.0 | 6.3
CSc1nnc2c(n1)OC(c1cccc(O)c1Cl)Nc1ccccc1-2 (centres undefined) | . | 1.8 | -3.3 | . | -0.7 | -0.7
[O-][n+]1ccccc1SSc1cccc[n+]1[O-] | . | -41.1 | . | . | . | .
CCN(CC)CCN1CNC(=S)NC1 | . | -8.7 | . | -13.0 | . | .
CCN(CC)CC#CCC(C)(c1ccccc1)c1ccccc1 | 0.3% | -54.0 | 3.7 | -55.1* | -0.1 | 8.4
CN(C)c1ccc(CNC(=O)C2CCN(C(=O)c3ccc(-n4ccc5ccccc54)s3)CC2)cc1 | . | 3.9 | -17.2 | . | -2.5 | 1.4
O=[N+]([O-])c1cc(S(=O)(=O)N2CCCC2)ccc1NN=C1CCCCC1 | 1.2% | -12.8 | 5.2 | -11.1 | -5.7 | 0.2
Cc1cc2c(s1)c1c(C)nn(Cc3ccccc3F)c(=O)c1n2C | ? | . | 19.6 | . | 2.8 | 0.8
Cc1cc(N2CCN(c3nc4ccccc4s3)CC2)n2ncnc2n1 | 3.1% | 9.6 | -32.0* | 52.9 | -1.9 | 8.9
Cc1c(C(=O)O)sc2nc(-c3cccs3)cc(C(F)(F)F)c12 | 16.2% | -6.3 | -11.0 | -10.4 | 2.9 | 1.6
CN(C(=O)COC(=O)Cc1ccc(Br)cc1)c1c(N)n(Cc2ccccc2)c(=O)[nH]c1=O | . | -5.0 | . | -21.8 | . | .
CCOc1ccc(S(=O)(=O)N2CCC(n3c(C)nc4cccnc43)CC2)cc1 | . | -9.6 | -27.7 | . | -5.8 | 34.4*
O=C(COc1ccc(Cl)cc1)OCc1cc(=O)n2nc(C3CC3)sc2n1 | . | -4.1 | -9.4 | . | -7.8 | 5.6
CN(C)CCNC(=O)c1sc2nc(-c3ccccc3)cc(C(F)(F)F)c2c1N | 6.8% | -18.0 | 3.5 | 15.5 | -4.3 | 36.7*
C/C=C/c1c(F)c(F)c(Oc2ccc(C(=O)O)cc2)c(F)c1F | 16.0% | 31.0* | -7.3 | -12.3 | -2.2 | 0.6
COc1ccccc1-c1nnc(C2CCN(C(=O)c3cccc(Cl)c3)CC2)o1 | . | 6.0 | -5.5 | . | 3.6 | 0.9
COc1ccccc1CNC(=O)CN(C)S(=O)(=O)c1ccc2c(c1)c(=O)n(C)c(=O)n2C | 0.2% | -0.2 | -36.8* | -1.7 | -0.6 | 0.1
O=C(COC(=O)CC(c1ccccc1)c1ccccc1)NCc1ccc(Cl)cc1 | ? | 6.3 | -34.0* | 17.1 | -5.9 | 28.7
CCc1nc2ccc(C(=O)NCCCN3CCCC3=O)cn2c1N(C)C(=O)C1CCCCC1 | . | 7.5 | . | 0.4 | . | .
SMILES | Chronic BCR inh | D3 ag | D1 antag | D3 antag | D1 potentiator | D1 ag
Clc1ccc(SCCOCCN2CCc3ccccc3C2)cc1 | ? | -11.3 | -7.6 | -88.0* | 3.1 | 1.6
CCOC(=O)C1CCN(Cc2ccc(O)c3ncccc23)CC1 | -11.6% | -19.3 | -42.1* | -92.5* | -1.0 | 0.4
CN1CCN(S(=O)(=O)c2cc(C(F)(F)F)ccc2Cl)CC1 | -1.0% | -3.2 | -15.7 | -2.0 | -5.2 | 3.5
Cc1ccc(C(=O)O)c(C(=O)Nc2nc3ccccc3s2)c1 | ? | 30.0* | 2.0 | 10.5 | 1.6 | 5.0
Cc1cc(/C=N/NC(=O)C(O)(c2ccccc2)c2ccccc2)c(C)n1-c1ccc(C(=O)O)cc1 | ? | -5.0 | 4.9 | -13.0 | -5.0 | 0.4
COc1ccc(C2=NN(c3ccccc3)C(c3ccc(OC)c(OC)c3)C2)cc1 (centres undefined) | -0.5% | -3.8 | 2.1 | -4.0 | 3.3 | 4.5
CCCn1cc(S(=O)(=O)c2ccc(OC)cc2)c(=O)c2cc(F)c(N3CCCCCC3)cc21 | . | -1.2 | 6.6 | . | 8.4 | 3.3
CC(C)(C)c1ccc(NC(=O)c2cc(C3CCCN(S(=O)(=O)c4cccc5cccnc45)C3)on2)cc1 (centres undefined) | . | -11.3 | . | 0.0 | . | .
O=C(O)c1cccc(-n2c(/C=C/c3ccccc3)nc3ccccc3c2=O)c1 | ? | 5.8 | 1.5 | 45.9 | -7.9 | 16.3
CCC(=O)Nc1cccc(-c2nnc(SCC(=O)c3ccccc3)n2C)c1 | ? | -8.3 | -9.8 | -52.4* | 5.0 | 1.5
Nc1ccc(-c2cc3ccccc3oc2=O)cc1 | ? | -7.5 | -19.3 | -29.2 | -2.9 | 6.3
O=C(Nc1ccc(Cl)cn1)c1cccnc1 | 8.2% | 2.6 | 3.7 | -51.3* | -4.8 | -2.6
O=C(CCN1CCc2ccccc2C1)c1ccc2c(c1)OCCO2 | ? | -8.3 | -10.2 | -88.4* | -7.9 | 3.4
COc1ccc(/C=C/C(=O)OCC(=O)NCCC2=CCCCC2)cc1 | 0.0% | -9.4 | -36.5* | 3.3 | -3.9 | 8.1
CCOc1ccc(-c2nnn(CC(=O)c3ccc4c(c3)OCCO4)n2)cc1 | -2.4% | 36.8* | 6.1 | 15.4 | -1.4 | 11.4
O=C(O)c1ccc(N/N=C/C=C/c2ccc([N+](=O)[O-])o2)cc1 | ? | -11.7 | -5.1 | -53.4* | 1.4 | 56.3*
COc1ccccc1N1CCN(Cc2ccsc2)CC1 | ? | -9.8 | -0.7 | -92.2* | -0.5 | 2.9
COc1cccc(C(=O)c2c(N)c(-c3nc(-c4ccccc4)cs3)c3ccccn23)c1 | . | 7.7 | -42.7* | . | 1.7 | 7.6
Cc1cc2c(n1-c1ccc(Br)cc1)CC(C)(C)CC2=O | 16.6% | -1.6 | 8.4 | -18.1 | -1.5 | 2.2
Cc1nc(Nc2ccccc2)sc1C(=O)c1ccccc1 | ? | -10.3 | -32.6* | 0.0 | -1.5 | 12.8
Cc1cccc(OCC(=O)Nc2ccc(N3CCN(C(=O)c4ccccc4)CC3)cc2)c1 | 4.1% | 2.0 | -18.5 | 23.2 | -4.5 | 17.1
CCn1cnc2c(Nc3ccc(CCC(=O)N=C(N)N)cc3)nc(C#N)nc21 | . | . | -1.2 | . | -2.0 | -0.3
c1ccc(COCCN2CCN(CCOCc3ccccc3)CC2)cc1 | ? | 4.7 | -14.9 | -69.0* | -0.9 | -0.6
COc1ccc(NC(=O)/C(Cl)=C(/Cl)S(=O)Cc2ccc(Cl)cc2)cn1 (centres undefined) | ? | -32.9 | -32.5* | -116.3* | -6.7 | -0.3
